test system: ACVR2B; conditions: concentration: 1 μM, replicates: in singlicate; n = 1
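Further: KINOMEscan kinase panel screen.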

In order of falling “%Inh” value:
1. COc1cccc(C2=C(Nc3cccc(C(=O)O)c3)C(=O)NC2=O)c1 [SB-390770]  40%
2. COc1ccc(-n2cnc3c(N)ncnc32)cc1 [SKF-97236]  32%
3. Cc1ccccc1COc1cc(-n2cnc3cc(Cl)ccc32)sc1C(N)=O [GW813349]  19%
4. CCCC(=O)Nc1n[nH]c2ncc(-c3cccc4ccccc34)cc12 [SB-642057]  9%
5. O=C(Nc1n[nH]c2nc(-c3ccccc3)c(Cl)cc12)C1CC1 [SB-734909]  8%
6. O=C(Nc1n[nH]c2nc(-c3ccccc3)c(Br)cc12)C1CC1 [SB-708998]  7%
7. Nc1n[nH]c2ncc(-c3ccccc3)cc12 [SB-517081]  5%
8. Cc1cccc(-c2cc(-c3c[nH]nc3-c3ccccn3)ccn2)c1 [GW679395]  3%
9. COc1cccc(C2=C(N(C)c3ccccc3)C(=O)NC2=O)c1 [SB-334865]  3%
10. Cl.c1ccc(Cn2cnc3cc(Nc4ncnc5ccccc45)ccc32)cc1 [GW272142]  2%
11. COc1cc2ncn(-c3cc(OCc4ccncc4Br)c(C(N)=O)s3)c2cc1OC [GW854278]  2%
12. CN(C)c1cc(-c2ccc3c(N)n[nH]c3c2)nc(N)n1 [GSK2219329]  1%
13. Cc1ccc(Oc2ccc(Nc3ncnc4cc[nH]c34)cc2C)cn1  0%
14. O=C1NC(=O)C(c2ccccc2)=C1Nc1cccc(O)c1 [SB-390534]  0%
15. CCS(=O)(=O)c1ccc(OC)c(Nc2ncc(-c3ccc(F)cc3)o2)c1.Cl [GW591947]  0%
16. Cc1nn2c(=O)cc(N3CCOCC3)nc2n1Cc1cccc(Cl)c1Cl [GSK2342769]  0%
17. Nc1nc(-c2ccccc2F)c(-c2ccnc3ccccc23)s1 [GW560459]  0%
18. COc1cc2nccc(Nc3cccc(Oc4ccccc4)c3)c2cc1OC.Cl [GW284543]  0%
19. CCc1nc(-c2cccc(C)c2)c(-c2ccncc2)s1  0%
20. O=C(Nc1ccc2c(c1)OCO2)NC1CCN(c2ccnc(NCc3ccc(F)cc3)n2)CC1 [GSK1379859]  0%
21. Cc1ccc(-c2ccc3c(ccc4sc5c(c43)NC[C@@H](C)N=C5N(C)C)n2)cn1  0%
22. Cc1nc(N(C)[C@H]2CN(C(=O)CC#N)CC[C@H]2C)c2cc[nH]c2n1  0%
23. COc1ccc(-c2coc3ccc(-c4nnc(SCc5cccc(C#N)c5)o4)cc23)cc1  0%
24. O=C(NCCNc1ccnc(Nc2ccc(F)cc2)n1)Nc1ccc2c(c1)OCO2 [GSK1379882]  0%
25. CCS(=O)c1ccc(-c2coc3ccc(-c4nnc(C)o4)cc23)cc1 (stereo not drawn)  0%
26. Cc1cccc(-c2nc(Nc3ccc4c(cnn4C)c3)c3ccccc3n2)n1 [GW876731]  0%
27. CCn1c(-c2nonc2N)nc2ccccc21 [SB-693162/GW549034]  0%
28. CCC(=O)c1c(-c2ccccc2)c2cc(Cl)ccc2c(=O)n1Cc1cc(S(C)(=O)=O)n(CC(F)F)n1  0%
29. COC(=O)c1c(-c2ccccc2)c2cc(C)ccc2c(=O)n1Cc1ccccc1  0%
30. Cc1nnc(-c2ccc3ncn(-c4ccc(S(C)=O)cc4)c3c2)o1 (stereo not drawn)  0%
31. COC(=O)c1c(-c2ccccc2)c2cc(Br)ccc2c(=O)n1Cc1ccc(S(C)(=O)=O)cc1  0%
32. CCC(=O)c1c(-c2ccccc2)c2cc(Cl)ccc2c(=O)n1Cc1cc(S(C)(=O)=O)n(CC(N)=O)n1  0%
33. COc1cc(Nc2ccnc3ccc(C(F)(F)F)cc23)cc(OC)c1OC [GW577382]  0%
34. CC(C)(C)c1ccc(C(=O)Nc2cn3cc(-c4ccccc4)ccc3n2)cc1  0%
35. FC(F)(F)c1ccc(-c2ncn(CCCN3CCOCC3)c2-c2ccncc2)cc1 [SB-217780]  0%
36. COC(=O)c1c(-c2ccccc2)c2cc(Br)ccc2c(=O)n1Cc1ccc(NC(=O)CCC(=O)O)cc1  0%

Reference: PMC5540273 (PLoS ONE, 2017)
